ChEMBL document CHEMBL3988442, “University of Dundee, Small-Polar-MMV Screening Library” (2021)
For some assays here: Entries with a potency or affinity are not part of this list.

Key:
Design in all cases: scale not given: direction of the effect not stated beside the values
[1] = biological target: Protein translocase subunit SecA (Escherichia coli (strain K12)) (UniProt P10408); assay: Assay to Identify E. coli SecA ATPase Inhibitors; type: functional; conditions: 30 µM
[2] = biological target: T1, Ubiquitin-activating enzyme e1, putative (Leishmania donovani (strain BPK282A1)) (UniProt E9BSI1); assay: Leishmania donovani Ubiquitin Activating Enzyme (LdE1); type: functional; conditions: 30 µM
T1 sequence (whole entry): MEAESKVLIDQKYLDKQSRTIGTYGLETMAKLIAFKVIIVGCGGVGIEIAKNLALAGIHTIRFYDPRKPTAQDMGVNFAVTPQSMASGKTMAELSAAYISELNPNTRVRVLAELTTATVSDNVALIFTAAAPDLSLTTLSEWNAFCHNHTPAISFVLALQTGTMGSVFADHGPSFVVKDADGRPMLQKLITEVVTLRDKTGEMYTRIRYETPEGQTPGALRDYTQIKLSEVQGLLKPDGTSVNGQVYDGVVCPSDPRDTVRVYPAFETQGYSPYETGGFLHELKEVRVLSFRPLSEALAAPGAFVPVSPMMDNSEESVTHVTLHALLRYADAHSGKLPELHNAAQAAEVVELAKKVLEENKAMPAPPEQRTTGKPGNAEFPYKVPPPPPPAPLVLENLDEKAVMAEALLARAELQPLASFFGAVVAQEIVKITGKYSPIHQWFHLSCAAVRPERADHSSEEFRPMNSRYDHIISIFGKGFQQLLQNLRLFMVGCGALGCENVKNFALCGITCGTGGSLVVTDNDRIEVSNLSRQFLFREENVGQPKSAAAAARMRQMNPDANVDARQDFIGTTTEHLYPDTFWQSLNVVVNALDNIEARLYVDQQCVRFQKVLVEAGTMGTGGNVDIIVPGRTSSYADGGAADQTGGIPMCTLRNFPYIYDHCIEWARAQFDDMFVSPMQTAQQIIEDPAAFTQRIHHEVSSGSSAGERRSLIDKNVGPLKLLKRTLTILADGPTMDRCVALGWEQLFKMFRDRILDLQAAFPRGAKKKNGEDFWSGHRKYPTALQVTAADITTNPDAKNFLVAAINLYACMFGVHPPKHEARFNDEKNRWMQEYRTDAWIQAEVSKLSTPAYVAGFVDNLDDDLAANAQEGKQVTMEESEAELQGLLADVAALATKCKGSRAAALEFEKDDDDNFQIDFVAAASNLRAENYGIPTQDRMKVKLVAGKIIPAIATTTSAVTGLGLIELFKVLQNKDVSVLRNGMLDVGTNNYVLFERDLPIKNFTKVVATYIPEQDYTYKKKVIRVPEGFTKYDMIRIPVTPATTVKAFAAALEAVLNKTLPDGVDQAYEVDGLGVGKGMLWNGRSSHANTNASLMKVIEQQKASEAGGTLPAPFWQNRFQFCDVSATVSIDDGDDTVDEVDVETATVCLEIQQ

[3] = biological target: Sialic acid-binding Ig-like lectin 9 (Homo sapiens) (UniProt Q9Y336); assay: Hs-Siglec9 ALPHAscreen SOP 20170721; conditions: 10 µM
[4] = test system: Trypanosoma cruzi; assay: Trypanosoma cruzi phosphomannomutase and mannose-1-phosphate guanylyltransferase assay; type: functional; conditions: 10 µM
[5] = biological target: T2, Arginase-2, mitochondrial (Homo sapiens) (UniProt P78540); assay: in vitro enzyme assay to detect the production of urea directly proportional to the activity of Arginase II; type: functional; conditions: 33.3 µM; also: in the data most compounds retested in dose-response had high values
T2 sequence (whole entry): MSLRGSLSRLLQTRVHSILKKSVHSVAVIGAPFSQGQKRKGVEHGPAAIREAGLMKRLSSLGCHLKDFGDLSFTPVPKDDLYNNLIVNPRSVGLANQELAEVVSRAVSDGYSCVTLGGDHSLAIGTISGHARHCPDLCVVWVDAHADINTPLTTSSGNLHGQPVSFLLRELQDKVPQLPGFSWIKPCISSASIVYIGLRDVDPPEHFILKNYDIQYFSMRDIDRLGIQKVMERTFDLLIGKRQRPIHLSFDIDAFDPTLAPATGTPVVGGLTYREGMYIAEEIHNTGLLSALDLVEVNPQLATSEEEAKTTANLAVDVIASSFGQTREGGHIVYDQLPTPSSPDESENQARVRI

[6] = biological target: T3, Proteasome subunit beta (Trypanosoma cruzi) (UniProt O96673); assay: Trypanosoma cruzi proteasome chymotrypsin-like activity (TcProtChymo) assay.; also: in the data most compounds retested in dose-response had high values; type: functional; conditions: 9.37 µM
T3 sequence (whole entry): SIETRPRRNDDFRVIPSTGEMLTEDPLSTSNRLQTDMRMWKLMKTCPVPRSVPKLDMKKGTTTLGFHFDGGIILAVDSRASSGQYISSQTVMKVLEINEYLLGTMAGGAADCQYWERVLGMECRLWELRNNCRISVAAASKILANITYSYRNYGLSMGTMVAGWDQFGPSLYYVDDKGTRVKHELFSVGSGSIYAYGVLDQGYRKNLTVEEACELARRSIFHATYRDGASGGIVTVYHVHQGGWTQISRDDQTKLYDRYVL

[7] = organism: Homo sapiens; assay: To identify inhibition of the IFN signalling (Jak-Stat) pathway via expression of an eGFP reporter gene under the control of an IFN-stimulated response element (ISRE) containing MxA promoter.; type: functional; conditions: 30 µM
[8] = biological target: T4, Tyrosyl-tRNA synthetase, putative (Trypanosoma cruzi (strain CL Brener)) (UniProt Q4DSP6); assay: Trypanosoma cruzi tyrosyl tRNA synthetase (TcYRS) _High Tyrosine SOP; type: functional; conditions: 30 µM; also: in the data most compounds retested in dose-response had high values
T4 sequence (whole entry): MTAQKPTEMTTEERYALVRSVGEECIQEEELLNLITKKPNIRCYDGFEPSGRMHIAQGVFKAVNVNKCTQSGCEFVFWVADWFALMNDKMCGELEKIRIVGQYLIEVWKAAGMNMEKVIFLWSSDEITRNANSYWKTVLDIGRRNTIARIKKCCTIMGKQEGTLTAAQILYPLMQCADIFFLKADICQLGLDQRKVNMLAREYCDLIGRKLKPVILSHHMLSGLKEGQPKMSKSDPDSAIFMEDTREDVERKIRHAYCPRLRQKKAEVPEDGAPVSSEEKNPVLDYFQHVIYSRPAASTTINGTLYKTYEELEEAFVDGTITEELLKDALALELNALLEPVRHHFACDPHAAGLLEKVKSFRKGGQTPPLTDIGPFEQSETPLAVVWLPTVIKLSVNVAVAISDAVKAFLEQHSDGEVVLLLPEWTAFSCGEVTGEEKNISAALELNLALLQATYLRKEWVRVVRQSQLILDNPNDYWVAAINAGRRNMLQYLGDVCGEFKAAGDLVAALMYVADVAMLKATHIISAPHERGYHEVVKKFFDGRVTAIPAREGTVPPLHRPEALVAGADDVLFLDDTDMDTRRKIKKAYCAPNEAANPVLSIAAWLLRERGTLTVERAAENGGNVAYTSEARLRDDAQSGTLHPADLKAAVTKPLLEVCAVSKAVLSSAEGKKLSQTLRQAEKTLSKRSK

[9] = biological target: T4, Tyrosyl-tRNA synthetase, putative (Trypanosoma cruzi (strain CL Brener)); assay: Trypanosoma cruzi tyrosyl tRNA synthetase (TcYRS) SOP; type: functional; conditions: 30 µM
[10] = biological target: Chromo domain-containing protein 1 (Saccharomyces cerevisiae (strain ATCC 204508 / S288c) (Baker's yeast)) (UniProt P32657); assay: ScCHD-1 Enzyme Inhibition Assay; type: functional; conditions: 30 µM; also: in the data most compounds retested in dose-response had high values
Chain of Chromo domain-containing protein 1 (Saccharomyces cerevisiae (strain ATCC 204508 / S288c) (Baker's yeast)) (P32657 whole entry, the tested form may be a part): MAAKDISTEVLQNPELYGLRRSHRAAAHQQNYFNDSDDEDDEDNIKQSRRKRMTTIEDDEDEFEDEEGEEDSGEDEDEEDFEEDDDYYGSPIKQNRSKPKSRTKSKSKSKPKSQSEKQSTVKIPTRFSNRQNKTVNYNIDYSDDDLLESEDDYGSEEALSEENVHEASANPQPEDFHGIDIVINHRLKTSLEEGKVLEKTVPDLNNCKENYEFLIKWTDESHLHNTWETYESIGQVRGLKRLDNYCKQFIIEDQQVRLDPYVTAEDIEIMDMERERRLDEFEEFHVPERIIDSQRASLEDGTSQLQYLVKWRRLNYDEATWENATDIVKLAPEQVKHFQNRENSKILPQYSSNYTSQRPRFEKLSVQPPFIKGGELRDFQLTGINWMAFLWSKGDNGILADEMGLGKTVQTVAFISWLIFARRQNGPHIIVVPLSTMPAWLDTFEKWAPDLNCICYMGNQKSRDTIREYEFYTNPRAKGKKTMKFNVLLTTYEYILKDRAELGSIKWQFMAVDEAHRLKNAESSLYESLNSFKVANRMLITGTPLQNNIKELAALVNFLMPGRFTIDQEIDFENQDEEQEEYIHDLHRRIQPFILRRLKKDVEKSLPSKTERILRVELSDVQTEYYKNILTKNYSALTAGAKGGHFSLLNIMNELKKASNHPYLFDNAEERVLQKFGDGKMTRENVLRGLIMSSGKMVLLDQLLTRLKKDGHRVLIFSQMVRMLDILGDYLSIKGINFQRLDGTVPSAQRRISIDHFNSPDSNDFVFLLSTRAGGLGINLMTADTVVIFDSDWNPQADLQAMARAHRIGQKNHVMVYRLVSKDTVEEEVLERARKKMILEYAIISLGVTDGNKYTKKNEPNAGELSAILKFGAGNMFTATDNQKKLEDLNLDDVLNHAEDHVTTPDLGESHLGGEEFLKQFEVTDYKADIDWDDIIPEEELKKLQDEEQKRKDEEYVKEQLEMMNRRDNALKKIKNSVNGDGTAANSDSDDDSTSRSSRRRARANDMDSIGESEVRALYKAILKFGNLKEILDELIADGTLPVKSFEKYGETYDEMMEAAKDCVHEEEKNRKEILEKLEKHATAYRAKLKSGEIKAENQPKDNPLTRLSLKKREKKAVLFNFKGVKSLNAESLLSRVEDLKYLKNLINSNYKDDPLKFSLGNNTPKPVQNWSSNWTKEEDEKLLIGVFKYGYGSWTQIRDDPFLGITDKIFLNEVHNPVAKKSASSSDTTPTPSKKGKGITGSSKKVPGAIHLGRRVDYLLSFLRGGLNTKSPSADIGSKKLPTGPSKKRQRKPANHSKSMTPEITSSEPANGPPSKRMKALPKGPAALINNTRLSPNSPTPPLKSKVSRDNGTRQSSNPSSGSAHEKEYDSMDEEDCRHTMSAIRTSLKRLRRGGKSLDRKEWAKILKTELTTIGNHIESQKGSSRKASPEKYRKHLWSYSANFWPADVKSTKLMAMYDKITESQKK

Chain of Sialic acid-binding Ig-like lectin 9 (Homo sapiens) (Q9Y336 whole entry): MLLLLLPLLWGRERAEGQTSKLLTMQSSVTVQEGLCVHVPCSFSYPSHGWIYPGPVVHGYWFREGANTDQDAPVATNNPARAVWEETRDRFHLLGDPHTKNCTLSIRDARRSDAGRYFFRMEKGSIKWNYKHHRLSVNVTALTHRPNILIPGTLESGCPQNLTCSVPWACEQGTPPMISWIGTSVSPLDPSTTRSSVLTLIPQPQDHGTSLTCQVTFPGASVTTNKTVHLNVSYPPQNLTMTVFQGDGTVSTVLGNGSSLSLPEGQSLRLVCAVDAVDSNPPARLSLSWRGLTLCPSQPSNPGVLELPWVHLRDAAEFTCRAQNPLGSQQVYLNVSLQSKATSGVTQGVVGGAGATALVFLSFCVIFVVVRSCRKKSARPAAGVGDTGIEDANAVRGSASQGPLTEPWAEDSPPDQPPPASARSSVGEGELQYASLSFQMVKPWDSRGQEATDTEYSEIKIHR
Chain of Protein translocase subunit SecA (Escherichia coli (strain K12)) (P10408 whole entry): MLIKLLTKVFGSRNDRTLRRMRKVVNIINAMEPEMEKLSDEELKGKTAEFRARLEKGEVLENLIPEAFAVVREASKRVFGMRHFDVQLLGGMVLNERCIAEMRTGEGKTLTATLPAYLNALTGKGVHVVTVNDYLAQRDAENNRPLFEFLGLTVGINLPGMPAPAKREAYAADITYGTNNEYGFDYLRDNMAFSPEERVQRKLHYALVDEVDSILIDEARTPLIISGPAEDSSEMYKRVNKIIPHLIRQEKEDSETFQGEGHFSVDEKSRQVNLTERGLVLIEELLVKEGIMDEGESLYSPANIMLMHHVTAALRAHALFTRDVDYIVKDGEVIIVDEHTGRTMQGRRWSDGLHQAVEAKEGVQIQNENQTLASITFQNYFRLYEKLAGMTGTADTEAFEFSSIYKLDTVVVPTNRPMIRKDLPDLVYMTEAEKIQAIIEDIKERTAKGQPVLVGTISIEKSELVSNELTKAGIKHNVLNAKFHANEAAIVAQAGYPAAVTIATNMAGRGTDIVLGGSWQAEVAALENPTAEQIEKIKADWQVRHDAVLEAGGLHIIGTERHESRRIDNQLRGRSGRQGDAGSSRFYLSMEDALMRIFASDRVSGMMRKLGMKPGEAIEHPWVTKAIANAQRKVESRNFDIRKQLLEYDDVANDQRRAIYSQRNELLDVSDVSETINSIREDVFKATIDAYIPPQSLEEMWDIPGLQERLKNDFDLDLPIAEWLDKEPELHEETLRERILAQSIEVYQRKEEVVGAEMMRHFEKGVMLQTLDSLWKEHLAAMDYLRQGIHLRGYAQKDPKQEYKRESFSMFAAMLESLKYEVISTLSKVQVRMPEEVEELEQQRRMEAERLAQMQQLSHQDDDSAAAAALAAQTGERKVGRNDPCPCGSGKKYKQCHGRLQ

Structure (SMILES)	Percent Effect [1] [%]	Percent Effect [2] [%]	Percent Effect [3] [%]	Percent Effect [4] [%]	Percent Effect [5] [%]	Percent Effect [6] [%]	Percent Effect [7] [%]	Percent Effect [8] [%]	Percent Effect [9] [%]	Percent Effect [10] [%]
CNc1ccc(CC2CCCN(C(=O)c3cncnc3C)C2)nn1 (stereo not given)	3.9	12	-5.1	-6.31	8.41	13	4.65	1.06	10	-22.6
CNC(=O)COc1ccccc1CNC1CCc2ncnn2C1 (stereo not given)	-1.08	2.56	-25.1	6.67	-1.23	18.7	13.3	6.22	20.5	44.8
CNC(=O)c1ccc(C2CN(C(=O)COC)CCO2)nc1 (stereo not given)	0.488	9.33	3.63	-4.14	3.54	7.39	0.241	2.12	7.5	-21.4
Cc1ccccc1CC(=O)N(C)C1CCCC1	-3.46	13.3	-5.48	-4.62	3.1	16.2	17	3.68	7.69	-11.3
Cc1cc(OCC(=O)N2CCCC(c3ccn[nH]3)C2)no1 (stereo not given)	-3.04	5.33	5.5	-5.62	3.55	6.36	3.56	3.68	7.69	-8.42
O=C1COC2(CCN(C(=O)c3ccco3)CC2)CN1Cc1ccccn1	-3.84	16.9	2.04	0	5.48	8.84	-15.4	11.6	20	-5.91
CC(C)C(NC(=O)N1CCN(c2ccc(Cl)cc2)CC1)C(=O)NC1CC1 (stereo not given)	-5.57	5.41	7.5	2.23	-3.15	16.4	21.7	4.79	19.5	-1.96
Cc1noc(C2CCN(C(=O)c3ccc(N(C)C)nc3)CC2)n1	-1.18	12.8	-5.05	3.29	1.23	-0.0853	13.1	8.13	20.5	-1.36
COc1cccc(CN2CCCC3(CCN(C(=O)[C@H]4CCCO4)C3)C2)c1 (stereo not given in full)	-5.07	3.9	-0.211	-0.75	3.65	4.55	0.637	12.6	15	-10.7
Cc1nn(C)c(N(C)C)c1CNC(C)c1cccc(OC(C)C)c1 (stereo not given)	2.06	5.2	13.8	-0.746	-7.58	4.91	15.4	3.92	18.8	-11.9
Cc1cccnc1CNCC1(O)CCCN(Cc2ccc(F)cc2)C1=O (stereo not given)	-5.67	8.11	19.1	9.41	29.7	-0.514	5.17	15.4	29.3	-3.8
